From PubChem
KCNH2 3.1 block: KCNH2 3.1 (human) potassium channel inhibition | U2OS KCNH2 3.1, thallium flux FluxOr; active compounds read low | 0.95% of 340,000 active | activity change, % (tested at about 1.8 µM);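 active = maximum activity change below -70%; inconclusive = maximum activity change from -70% to -50%; inactive = maximum activity change above -50%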;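 also: thallium influx rate constant from kinetic fluorescence after stimulation buffer; % is scaled to controls: 0 for no effect and ±100 for the full control effect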
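FluxOr-based Tl+ influx in U2OS cells transduced with KCNH2 3.1 virus; rate constants normalized to DMSO controls.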
hERG WT inh: inhibitors of human wildtype KCNH2 potassium channel; Q12809; U2OS, BacMam KCNH2, thallium flux FluxOr; active compounds read low; activity change, % at 1.84 µM; 0.37% of 340,000 active; AID 720551;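 active = maximum activity change below -70%; inconclusive = maximum activity change between -70% and -50%; inactive = maximum activity change above -50%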; also: % is scaled to controls: 0 for no effect and ±100 for the full control effect
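U2OS cells were transduced with wild-type KCNH2 virus (2.03 x 10^8 / mL) for 4 h at room temperature, then cultured overnight at 37 C. Thallium flux was read with FluxOr dye. Rate constants were normalized to DMSO controls.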
SW480 rerep: inducers of DNA re-replication in SW480 colon cancer cells. SW480 DNA re-replication, Hoechst DNA content imaging, 48 h. Potency, µM (doses to about 46.1 µM), for the others: at the highest dose re-replication activation, hits mostly activators. 1.8% of 340,000 active. AID 624297; also: potency is read from the fitted curve at half-maximal effect; % of control where 0% means no effect; nearly all actives have a fitted effect of over 55% in size
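Compounds, transferred as 23 nL by pin tool, were incubated with cells for 48 hr; DNA content per nucleus was then quantified by Hoechst staining and fluorescence plate imaging.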
KB-V1 MDR tox: KB-V1 MDR subline cytotoxicity. KB-V1 MDR cells viability, CellTiter-Glo, 72 h. 3.4% of 400,000 active. Potency, µM (highest dose often 46.1 µM), usual class: cytotoxic; also: potency is read from the fitted curve at half-maximal effect; % is scaled to controls: 0 for no effect and ±100 for the full control effect; nearly all actives have a fitted effect of over 60% in size
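KB-V1, DMEM (no phenol red) + 10% FBS; cpd pin-transferred, titration series; 72 h, 37 degrees C; CellTiter-Glo, luminescence. Data normalized, curve-fit.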
MCF10A rerep: inducers of DNA re-replication in MCF 10A breast cells. MCF 10A DNA re-replication, Hoechst nuclear intensity, 48 h. Potency, µM (doses to about 46.1 µM), inactives show at the highest dose activity, positive = re-replication, actives largely listed as activators. 2.9% of 350,000 active. AID 624296; also: potency is read from the fitted curve at half-maximal effect; % of control where 0% means no effect; nearly all actives have a fitted effect of over 50% in size
KB-3-1 cytotox: KB-3-1 parental cell cytotoxicity | KB-3-1 viability, CellTiter-Glo ATP luminescence, 72 h | Potency, µM (highest dose often 46.1 µM), most hits filed as cytotoxic | 1.4% of 400,000 active; also: potency is read from the fitted curve at half-maximal effect; % is scaled to controls: 0 for no effect and ±100 for the full control effect; nearly all actives have a fitted effect of over 60% in size
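Screening of KB-3-1 cells (DMEM, 10% FBS, phenol-red free) ran from lowest to highest compound concentration; after 72 h at 37 °C viability was read luminescently and curves fitted.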
The depositor's hits bear a star; [ ] = dose if it differs, or a comment. Hits are enriched below; roughly 7.6% of the tested compounds scored in any of these assays. Unless noted, calls follow the shape of the dose curve; as a rule, active = well fitted curve in the direction sought with a large enough effect; inconclusive = small, poorly fitted or top-dose-only effect, or another doubt; inactive = no such curve, though single readings can be large; an effect the other way counts as inactive or inconclusive.

Screening CC(=O)c1ccc(NC(=O)C2CC(c3ccc(F)cc3)=NO2)cc1 (stereo unspecified) returned KCNH2 3.1 block -97.1*, hERG WT inh -5.4, SW480 rerep -1.0%, KB-V1 MDR tox inactive, MCF10A rerep -0.8% and KB-3-1 cytotox inactive.
Cc1c(C(=O)N2CCN(c3ccc(F)cc3)CC2)sc2ncnc(N3CCN(c4ccccn4)CC3)c12 was read as KCNH2 3.1 block -76.2*, hERG WT inh 2.5, SW480 rerep -4.1%, KB-V1 MDR tox inactive, MCF10A rerep inconclusive and KB-3-1 cytotox inactive.
For Cc1ccccc1Cn1ccc(-c2ccc(Cl)cc2)c(C#N)c1=O the results were KCNH2 3.1 block -4.1, hERG WT inh 5.0, SW480 rerep -11.1%, KB-V1 MDR tox inactive, MCF10A rerep -184.0%[0.0737 µM] and KB-3-1 cytotox inactive.
Screening CCCCCCCCN1[C@@H](CC(=O)OC)c2ccc(/C=C/C(=O)OC)cc2S1(=O)=O returned KB-V1 MDR tox inactive and KB-3-1 cytotox inactive.
Screening COc1cc2c(cc1OC)C1CCN3C(=O)CCC3N1CC2 (stereo unspecified) returned KCNH2 3.1 block 36.8, hERG WT inh 7.1, SW480 rerep -1.5%, KB-V1 MDR tox inactive, MCF10A rerep 8.5% and KB-3-1 cytotox inactive.
COc1ccc(OC)c(C(=O)c2ccc(C(=O)Nc3ccc(NC(C)=O)cc3)cc2)c1 was read as KCNH2 3.1 block -8.1, hERG WT inh -5.1, SW480 rerep -11.1%, KB-V1 MDR tox inactive, MCF10A rerep 3.0% and KB-3-1 cytotox inactive.
`Cc1nc2ccccc2n1CC(O)COc1ccc(Br)cc1` (stereo unspecified) gave KCNH2 3.1 block -23.0, hERG WT inh 22.2, SW480 rerep -5.1%, KB-V1 MDR tox 13µM*, MCF10A rerep 12.0% and KB-3-1 cytotox inconclusive.
For Cc1ccc2nc(SCC(=O)N(C)C3CCS(=O)(=O)C3)[nH]c2c1 (stereo unspecified) the results were KCNH2 3.1 block -197.6*, hERG WT inh 0.2, SW480 rerep -12.2%, KB-V1 MDR tox inactive, MCF10A rerep -0.7% and KB-3-1 cytotox inactive.
Screening CC1CCc2[nH]c3ccc(C(=O)O)cc3c2C1 (stereo unspecified) returned KCNH2 3.1 block -3.0, hERG WT inh -5.2, SW480 rerep inconclusive, KB-V1 MDR tox inconclusive, MCF10A rerep -2.3% and KB-3-1 cytotox inactive.
For CC(c1ccccc1)n1c(-c2ccccc2)n[nH]c1=S (stereo unspecified) the results were KB-V1 MDR tox inactive and KB-3-1 cytotox inconclusive.
Screening Cc1nc2nc(SCC(=O)NC3CCCCC3)nn2c(C)c1Cc1ccccc1Cl returned KB-V1 MDR tox inactive and KB-3-1 cytotox inactive.
OCCCNc1cc(-c2ccnc(Nc3cccc(Cl)c3)n2)ccn1 was read as KCNH2 3.1 block -7.2, hERG WT inh -6.3, SW480 rerep inconclusive, KB-V1 MDR tox 0.13µM*, MCF10A rerep inconclusive and KB-3-1 cytotox inconclusive.
`COc1ccc2sc(-c3ccc(N(C)C)cc3)c(C#Cc3cncn3C)c2c1` gave KCNH2 3.1 block 5.8, hERG WT inh -4.5, SW480 rerep 1.3µM*, KB-V1 MDR tox inconclusive, MCF10A rerep inconclusive and KB-3-1 cytotox 10.3µM*.
COc1ccc(/C=C2\C(=O)NCC(=O)N2Cc2ccccc2)cc1 was read as KCNH2 3.1 block 4.0, hERG WT inh 5.7, SW480 rerep 16.4µM*, KB-V1 MDR tox inconclusive, MCF10A rerep inconclusive and KB-3-1 cytotox inconclusive.
Cc1ccc(Cl)cc1N(Cc1ccc(C(=O)NCc2cccnc2)cc1)S(=O)(=O)c1ccccc1 was read as KCNH2 3.1 block -1.8, hERG WT inh -0.9, SW480 rerep -10.1%, KB-V1 MDR tox 14.6µM*, MCF10A rerep -3.9% and KB-3-1 cytotox inactive.
For CCC(=O)Nc1ccc(N2CCN(C(=O)c3ccccc3C)CC2)cc1 the results were KCNH2 3.1 block 14.5, hERG WT inh -2.3, SW480 rerep 1.8%, KB-V1 MDR tox inactive, MCF10A rerep 4.9% and KB-3-1 cytotox inactive.
`CCOC(=O)N1CCN(S(=O)(=O)c2ccc(C(=O)NNc3nc4ccc(Cl)cc4s3)cc2)CC1` gave KCNH2 3.1 block 3.6, hERG WT inh -4.8, SW480 rerep inconclusive, KB-V1 MDR tox inactive, MCF10A rerep inconclusive and KB-3-1 cytotox inconclusive.
For N#C/C(=C\c1cn(Cc2ccccc2)c2ccccc12)C(=O)NCc1ccco1 the results were KCNH2 3.1 block -22.2, hERG WT inh -3.9, SW480 rerep inconclusive, KB-V1 MDR tox inactive, MCF10A rerep 20.6µM* and KB-3-1 cytotox inactive.
Screening COCCNC(=O)c1ccc(N2CC3CC(C2)c2cccc(=O)n2C3)c(NC(=O)c2ccccc2Br)c1 (stereo unspecified) returned KCNH2 3.1 block -28.2, hERG WT inh -13.4, KB-V1 MDR tox inconclusive and KB-3-1 cytotox inactive.
`O=C1NC[C@H](CCCCN2C[C@H](Cc3ccccc3)N(CCC3CCCCC3)C(=O)C2=O)N(CC2CCCCC2)C1=O` gave KB-V1 MDR tox inactive and KB-3-1 cytotox inconclusive.
Cc1ccc(C(CC(=O)c2ccco2)SCCO)cc1 (stereo unspecified) was read as KCNH2 3.1 block -1.2, hERG WT inh -20.4, SW480 rerep inconclusive, KB-V1 MDR tox inconclusive, MCF10A rerep inconclusive and KB-3-1 cytotox inactive.
For CCC(Sc1nc2c(c(=O)[nH]1)CCC2)C(=O)Nc1cccc(OC)c1 (stereo unspecified) the results were KCNH2 3.1 block -19.0, hERG WT inh -7.0, SW480 rerep -0.1%, KB-V1 MDR tox 16.4µM*, MCF10A rerep 22.8% and KB-3-1 cytotox inactive.
Cc1ccc2nc(N(CCCN(C)C)C(=O)c3ccc4c(c3)CCCC4)sc2c1 was read as KCNH2 3.1 block -16.8, hERG WT inh 31.2, SW480 rerep inconclusive, KB-V1 MDR tox 4.11µM*, MCF10A rerep inconclusive and KB-3-1 cytotox inconclusive.
`O=C(NCc1cccnc1)c1ccccc1[N+](=O)[O-]` gave KCNH2 3.1 block 10.7, hERG WT inh -11.8, SW480 rerep -0.6%, KB-V1 MDR tox inactive, MCF10A rerep 2.7% and KB-3-1 cytotox inactive.
`Cc1ccc(-n2c(C)cc(C(=O)Cn3nc(C(=O)O)c4ccccc4c3=O)c2C)cc1` gave KCNH2 3.1 block 4.2, hERG WT inh -2.5, SW480 rerep 7.9%, KB-V1 MDR tox inconclusive, MCF10A rerep -6.3% and KB-3-1 cytotox inactive.
Screening Cc1cccc(-c2sc(Nc3ccccc3)n[n+]2-c2ccc(F)cc2)c1 returned KCNH2 3.1 block -91.7*, hERG WT inh -13.2, SW480 rerep -1.0%, KB-V1 MDR tox inactive, MCF10A rerep -3.4% and KB-3-1 cytotox inactive.
COc1ccc(-c2cc(-c3c(O)c(OC)c4occc4c3OC)[nH]n2)cc1 was read as KCNH2 3.1 block 5.1, hERG WT inh -7.6, SW480 rerep inconclusive, KB-V1 MDR tox 13µM*, MCF10A rerep inconclusive and KB-3-1 cytotox inconclusive.
